Experimental data as given in the supplement of paper PMC9694430.

How the values were obtained:
Assay in all cases: thermal shift delta Tm vs DMSO control; higher = stronger stabilization (binding)
Details in all cases: 12.5 µM; protein concentration 2 µM
LOC_OS01G57100-cb003 = tested on: LOC_OS01G57100-cb003
Procedure, shortened: (§1)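 Heating from 25°C to 95°C at 0.05°C/s, fluorescence was recorded for 19.5 μl wells of 2 μM E. coli-expressed, purified rice kinase domain in 100 mM potassium phosphate pH 7.5, 150 mM NaCl, 10% glycerol and 5 × SYPRO Orange with compound in DMSO. Boltzmann fits gave melting temperatures for this differential scanning fluorimetry assay. The shift reported is the mean of three replicates against the DMSO-only protein.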

LOC_OS01G60330-cb001 = tested on: LOC_OS01G60330-cb001
Procedure, shortened: as §1

LOC_OS01G60700-cb002 = tested on: LOC_OS01G60700-cb002
Procedure, shortened: as §1

LOC_OS01G63280-cb003 = tested on: LOC_OS01G63280-cb003
Procedure, shortened: as §1

LOC_OS01G67340-cb003 = tested on: LOC_OS01G67340-cb003
Procedure, shortened: as §1

LOC_OS01G70970-cb002 = tested on: LOC_OS01G70970-cb002
Procedure, shortened: as §1

LOC_OS02G07810-cb001 = tested on: LOC_OS02G07810-cb001
Procedure, shortened: as §1

LOC_OS02G08530-cb003 = tested on: LOC_OS02G08530-cb003
Procedure, shortened: as §1

LOC_OS02G14120-cb001 = tested on: LOC_OS02G14120-cb001
Procedure, shortened: as §1

LOC_OS02G17970-cb001 = tested on: LOC_OS02G17970-cb001
Procedure, shortened: as §1

LOC_OS02G45750-cb003 = tested on: LOC_OS02G45750-cb003
Procedure, shortened: as §1

LOC_OS02G54510-cb004 = tested on: LOC_OS02G54510-cb004
Procedure, shortened: as §1

LOC_OS03G04050-cb001 = tested on: LOC_OS03G04050-cb001
Procedure, shortened: as §1

LOC_OS03G12390-cb001 = tested on: LOC_OS03G12390-cb001
Procedure, shortened: as §1

LOC_OS03G27990-cb004 = tested on: LOC_OS03G27990-cb004
Procedure, shortened: as §1

LOC_OS03G50450-cb001 = tested on: LOC_OS03G50450-cb001
Procedure, shortened: as §1

LOC_OS03G50810-cb003 = tested on: LOC_OS03G50810-cb003
Procedure, shortened: as §1

LOC_OS04G35114-cb001 = tested on: LOC_OS04G35114-cb001
Procedure, shortened: as §1

LOC_OS04G38480-cb003 = tested on: T1, LOC_OS04G38480-cb003
T1 sequence (whole entry): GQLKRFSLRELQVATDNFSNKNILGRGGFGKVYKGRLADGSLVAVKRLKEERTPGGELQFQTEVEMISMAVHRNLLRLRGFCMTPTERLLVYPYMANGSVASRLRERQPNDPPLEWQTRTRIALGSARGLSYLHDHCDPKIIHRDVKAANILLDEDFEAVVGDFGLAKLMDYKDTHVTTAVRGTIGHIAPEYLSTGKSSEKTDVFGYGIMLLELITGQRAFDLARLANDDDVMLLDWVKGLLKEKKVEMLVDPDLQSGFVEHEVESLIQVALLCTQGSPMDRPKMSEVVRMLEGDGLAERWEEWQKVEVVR
Procedure, shortened: as §1

LOC_OS04G41100-cb001 = tested on: T2, LOC_OS04G41100-cb001
T2 sequence (whole entry): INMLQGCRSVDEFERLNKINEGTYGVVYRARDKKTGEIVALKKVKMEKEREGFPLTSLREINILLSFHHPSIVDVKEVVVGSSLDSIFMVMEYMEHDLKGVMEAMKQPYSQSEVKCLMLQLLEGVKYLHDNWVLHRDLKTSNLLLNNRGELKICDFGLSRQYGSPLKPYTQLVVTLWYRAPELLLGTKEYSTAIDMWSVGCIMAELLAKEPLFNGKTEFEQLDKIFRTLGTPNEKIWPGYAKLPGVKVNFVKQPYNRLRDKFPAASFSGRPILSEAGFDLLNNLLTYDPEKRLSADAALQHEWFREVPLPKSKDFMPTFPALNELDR
Procedure, shortened: as §1
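Note: purified Escherichia coli-expressed rice kinase domain construct.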

SMILES | thermal shift delta Tm (LOC_OS01G57100-cb003) [°C] | thermal shift delta Tm (LOC_OS01G60330-cb001) [°C] | thermal shift delta Tm (LOC_OS01G60700-cb002) [°C] | thermal shift delta Tm (LOC_OS01G63280-cb003) [°C] | thermal shift delta Tm (LOC_OS01G67340-cb003) [°C] | thermal shift delta Tm (LOC_OS01G70970-cb002) [°C] | thermal shift delta Tm (LOC_OS02G07810-cb001) [°C] | thermal shift delta Tm (LOC_OS02G08530-cb003) [°C] | thermal shift delta Tm (LOC_OS02G14120-cb001) [°C] | thermal shift delta Tm (LOC_OS02G17970-cb001) [°C] | thermal shift delta Tm (LOC_OS02G45750-cb003) [°C] | thermal shift delta Tm (LOC_OS02G54510-cb004) [°C] | thermal shift delta Tm (LOC_OS03G04050-cb001) [°C] | thermal shift delta Tm (LOC_OS03G12390-cb001) [°C] | thermal shift delta Tm (LOC_OS03G27990-cb004) [°C] | thermal shift delta Tm (LOC_OS03G50450-cb001) [°C] | thermal shift delta Tm (LOC_OS03G50810-cb003) [°C] | thermal shift delta Tm (LOC_OS04G35114-cb001) [°C] | thermal shift delta Tm (LOC_OS04G38480-cb003) [°C] | thermal shift delta Tm (LOC_OS04G41100-cb001) [°C]
CC#CC(=O)N1CCC[C@H]1c1nc(-c2ccc(C(=O)Nc3ccccn3)cc2)c2c(N)nccn12 [Acalabrutinib (ACP-196)] | 0.82 | 0.94 | 1.14 | 0.05 | 0.39 | 0.4 | 0.04 | 0.89 | 0.57 | 0.74 | 1.09 | 0.55 | 0.39 | -0.37 | 0.24 | 0.4 | 0.38 | 0.89 | 1.22 | 0.5
Cc1cc(F)c(Nc2ncnc3cc(OCc4ccccc4)ccc23)cc1O | 1.8 | 0.94 | 2.58 | 1.25 | 0.41 | 0.6 | 1.36 | 1.46 | 0.86 | 1.59 | 0.78 | 0.36 | 0.9 | 0.2 | 0.83 | 1.28 | 0.71 | 1.12 | 1.35 | -0.11
CCOc1cc2ncc(C#N)c(Nc3ccc(OCc4ccccn4)c(Cl)c3)c2cc1NC(=O)/C=C/CN(C)C [Neratinib (HKI-272)] | 1.51 | 0.66 | 1.67 | 1.02 | 1.41 | 0.3 | 0.52 | 1 | 1.97 | 1.71 | 4.68 | 0.16 | 0.41 | 0.55 | 1.01 | 0.39 | 1.2 | 5.53 | 1.27 | 0.15
O=C1CCc2c(Oc3ccc4c(c3)[C@@H]3[C@H](O4)[C@H]3c3nc4cc(C(F)(F)F)ccc4[nH]3)ccnc2N1 [Lifirafenib (BGB-283)] | 2.04 | 3.33 | 1.67 | 8.07 | 1.66 | 0.46 | 1.17 | 1.38 | 2.67 | 2.49 | 2.06 | 5.22 | 0.52 | 0.76 | 0.6 | 0.51 | 0.57 | 0.81 | 3.35 | 0.63
Nc1ncc(-c2ccnc(Nc3ccncc3)n2)c(CC2CC2)n1 | 0.51 | 1.45 | 1.53 | 0.58 | 0.33 | 0.37 | 0.77 | 0.52 | 3.13 | 2.16 | 2.65 | 0.44 | 0.08 | 0.7 | 0.32 | 0.09 | 0.92 | 1.69 | 2.3 | 0.78
O=c1cc(N2CCOCC2)oc2c(-c3ccccc3)cccc12 | 0.48 | 1.07 | 1.31 | 0.43 | -0.28 | 0.36 | 1.28 | 0.91 | 0.08 | 0.84 | 0.29 | 0 | 0.47 | 0.68 | -0.02 | 0.21 | 0.41 | 0.16 | 0.52 | 0.8
